The campaign covered roughly 310,000 compounds. About 14,000 (4.5%) showed an effect of 50% or more. Effects have a minus sign here. For the sample, strong results were picked, then their nearest neighbours and some compounds at random.
Each compound was assayed against human ether-à-go-go-related gene (hERG) potassium channel (human, UniProt Q12809) (assay: primary screen, population patch clamp on CHO cells stably expressing hERG; higher = less effect of the substance).
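Further: peak tail current of the secondary pulse compared with the same well before compound.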

Sequence of human ether-à-go-go-related gene (hERG) potassium channel (Q12809 whole entry, looked up): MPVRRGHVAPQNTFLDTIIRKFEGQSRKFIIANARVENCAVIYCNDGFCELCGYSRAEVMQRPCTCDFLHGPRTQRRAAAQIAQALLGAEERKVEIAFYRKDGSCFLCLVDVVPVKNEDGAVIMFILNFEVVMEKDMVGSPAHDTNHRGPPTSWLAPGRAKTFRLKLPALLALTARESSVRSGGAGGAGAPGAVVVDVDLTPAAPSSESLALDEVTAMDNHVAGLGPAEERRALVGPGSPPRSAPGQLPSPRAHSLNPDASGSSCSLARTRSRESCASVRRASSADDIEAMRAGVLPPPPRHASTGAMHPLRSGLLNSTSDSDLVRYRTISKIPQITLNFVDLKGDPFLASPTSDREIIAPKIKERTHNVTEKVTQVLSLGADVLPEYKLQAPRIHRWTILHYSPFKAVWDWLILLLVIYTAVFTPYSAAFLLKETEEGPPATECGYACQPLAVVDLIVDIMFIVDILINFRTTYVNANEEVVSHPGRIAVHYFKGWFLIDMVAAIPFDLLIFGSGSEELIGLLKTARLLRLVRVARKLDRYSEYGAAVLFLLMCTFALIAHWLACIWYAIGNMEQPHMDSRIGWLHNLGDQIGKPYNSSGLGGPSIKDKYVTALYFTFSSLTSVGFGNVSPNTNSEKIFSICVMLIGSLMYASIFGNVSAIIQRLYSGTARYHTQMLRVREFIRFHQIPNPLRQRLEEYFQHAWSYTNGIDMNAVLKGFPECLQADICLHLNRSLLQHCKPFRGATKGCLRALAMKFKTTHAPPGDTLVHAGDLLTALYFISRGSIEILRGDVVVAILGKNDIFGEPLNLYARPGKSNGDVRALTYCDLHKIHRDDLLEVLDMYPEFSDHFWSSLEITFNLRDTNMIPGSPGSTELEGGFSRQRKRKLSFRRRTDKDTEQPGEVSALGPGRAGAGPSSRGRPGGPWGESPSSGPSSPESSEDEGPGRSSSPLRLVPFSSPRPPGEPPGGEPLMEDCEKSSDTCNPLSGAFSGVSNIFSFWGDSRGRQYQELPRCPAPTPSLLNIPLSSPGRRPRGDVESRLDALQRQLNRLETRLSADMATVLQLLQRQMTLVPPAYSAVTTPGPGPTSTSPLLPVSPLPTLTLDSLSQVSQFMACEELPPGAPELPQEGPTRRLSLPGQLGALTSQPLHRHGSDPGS

In order of falling “hERG current change (%, negative = inhibition) at 10uM” value:
1. CCCNC(=O)C1CCN(S(=O)(=O)c2cccs2)CC1  28.1%
2. OCC(Br)CBr (centres unmarked)  23%
3. C=C1CCC2[C@](C)(CO)[C@H](O)CC[C@@]2(C)[C@@H]1C/C=C1\C(=O)OC[C@H]1O (some centres unmarked)  18.9%
4. O=C(CSc1nnc(NC(=O)C2CC(=O)N(c3ccccc3)C2)s1)NCc1ccco1 (centres unmarked)  16.9%
5. COc1ccc(C(=O)NC(=S)Nc2ccc(S(=O)(=O)Nc3cc(OC)ncn3)cc2)cc1  15.4%
6. CCOC(=O)c1[nH]c2ccc(OC)cc2c1NC(=O)c1ccccc1C(=O)O  14.2%
7. COC(=O)C1C(=O)C2=C(CC1C)Nc1ccccc1NC2c1ccc(C)s1 (centres unmarked)  12.8%
8. Cc1c(CN(C)C(=O)c2nn(C)cc2[N+](=O)[O-])cnn1C  8.63%
9. C=CCOc1cccc(C2C(C(=O)c3ccc(C)o3)=C(O)C(=O)N2c2nccs2)c1 (centres unmarked)  7.99%
10. O=C(NCCNS(=O)(=O)c1ccc(C(F)(F)F)cc1)N1CCOCC1  6.84%
11. CCN(CC)c1ccc(NC(=O)CCNS(=O)(=O)c2ccc3c(c2)CCC(=O)N3)c(C)c1  5.77%
12. O=C(OCC(=O)N1CCCC1=O)C1CCN(S(=O)(=O)c2ccc(Cl)c(C(F)(F)F)c2)CC1  5.31%
13. CC(C)NC(=O)N1CCN(c2ccncc2S(=O)(=O)N2CCCCC2)CC1  5.19%
14. O=C(CNc1ccccc1)Nc1ccc(F)cc1  3.4%
15. CCc1nn(CC(=O)NCCCc2ccccc2)c(=O)c2cc3cc(F)ccc3n12  1.58%
16. CC(=O)CCS(=O)(=O)c1ccc(C)c(C)c1  1.19%
17. CSCCC1NC(=O)N(CC(=O)N2CCc3ccccc3C2)C1=O (centres unmarked)  -1.18%
18. Cc1cc(C)n(CC(O)COc2c(C)cccc2C)n1 (centres unmarked)  -1.28%
19. COC(=O)c1ccccc1NC(=O)CSc1nnc(-c2cccc(NC(C)=O)c2)n1C  -3.68%
20. COc1ccc(-c2cnc(N)n2CC2CCCO2)cc1 (centres unmarked)  -5.53%
21. O=C(c1ccco1)N(Cc1cccc(F)c1)C1CCS(=O)(=O)C1 (centres unmarked)  -5.78%
22. O=C(NCCN1C(=O)S/C(=C\c2ccc(F)cc2)C1=O)C1CCN(S(=O)(=O)c2cccs2)CC1  -7.1%
23. COc1ccc(-n2ccnc2SCC(=O)NCc2ccc3c(c2)OCO3)cc1  -7.81%
24. Cc1c(CN(C)C(=O)c2ccc(Br)o2)cnn1C  -7.89%
25. CCCCn1c(N)c(N(CC(C)C)C(=O)CCCc2cccs2)c(=O)[nH]c1=O  -9.44%
26. O=C(c1ccco1)N(Cc1ccc(Cl)cc1)C1CCS(=O)(=O)C1 (centres unmarked)  -11.6%
27. Cc1nn(C)cc1C(=O)/C=C/c1ccc([N+](=O)[O-])cc1  -12.4%
28. Cc1nn(C)c(C)c1CCC(=O)N1CCCC(N2CCN(c3ccc(F)cc3)CC2)C1 (centres unmarked)  -12.5%
29. O=C(c1cccs1)N(Cc1cccc(F)c1)C1CCS(=O)(=O)C1 (centres unmarked)  -14.9%
30. CCS(=O)(=O)N1CCC(C(=O)NCCCN2CCN(c3ccccc3F)CC2)CC1  -16.3%
31. COc1ccc(N(CC(=O)NC2CCCCC2)C(=O)c2ccc(C)s2)c(OC)c1  -18.1%
32. O=C(NCCCn1ccnc1)c1ccc(-c2ccccc2)cc1  -21.6%
33. CSCC(=O)N1CCCC(N2CCN(c3ccc(F)cc3)CC2)C1 (centres unmarked)  -22.9%
34. O=C(NCCN1C(=O)S/C(=C\c2ccccc2)C1=O)C1CCN(S(=O)(=O)c2cccs2)CC1  -23.8%
35. COc1ccc(N2CCN(CCNC(=O)CCNS(=O)(=O)c3cccs3)CC2)cc1  -24.7%
36. O=P(C1=C(N2CCOCC2)/C(=C\c2ccccc2)CC1)(N1CCOCC1)N1CCOCC1  -25.3%
37. CCn1cc(CNC(=O)/C=C/c2ccc([N+](=O)[O-])cc2)c(C)n1  -33%
38. COCCNC(=O)C1CCN(S(=O)(=O)c2c(C)noc2/C=C/c2cccs2)CC1  -34.7%
39. CSCCC(=O)N1CCCC(N2CCN(c3cccc(C(F)(F)F)c3)CC2)C1 (centres unmarked)  -40.4%
40. O=C(c1cccs1)N(Cc1ccc(Cl)cc1)C1CCS(=O)(=O)C1 (centres unmarked)  -41.9%
41. Cc1noc(/C=C/c2cccs2)c1S(=O)(=O)N1CCC(C(=O)NCCCN2CCCC(C)C2)CC1 (centres unmarked)  -44.5%
42. Cc1ccccc1N1CCN(C2CCCN(C(=O)CCc3c(C)noc3C)C2)CC1 (centres unmarked)  -46.3%
43. CSCC(=O)N1CCCC(N2CCN(c3cccc(C(F)(F)F)c3)CC2)C1 (centres unmarked)  -48.1%
44. Cc1ccccc1N1CCN(C2CCCN(C(=O)CCC3(C)CC3)C2)CC1 (centres unmarked)  -48.6%
45. COc1ccc(N2CCN(C(=O)C3CCN(S(=O)(=O)c4cccs4)CC3)CC2)cc1  -49.3%
46. COc1ccc(N2CCN(CCNC(=O)C3CCN(S(=O)(=O)c4cccs4)CC3)CC2)cc1  -50.7%
47. O=C(c1cccs1)N(Cc1cccc(Cl)c1)C1CCS(=O)(=O)C1 (centres unmarked)  -52%
48. Cc1noc(C)c1CCC(=O)N1CCCC(N2CCN(c3ccc(F)cc3)CC2)C1 (centres unmarked)  -53.4%
49. O=C(NCCN1C(=O)S/C(=C\c2ccccc2F)C1=O)C1CCN(S(=O)(=O)c2cccs2)CC1  -57.2%
50. O=C(c1ccco1)N(Cc1cccc(Cl)c1)C1CCS(=O)(=O)C1 (centres unmarked)  -59%
51. CCn1cc(CN(C)C(=O)/C=C/c2ccc([N+](=O)[O-])cc2)c(C)n1  -59.4%
52. O=C(NCCCN1CCN(c2ccccc2F)CC1)C1CCN(S(=O)(=O)c2cccs2)CC1  -60.6%
53. CC1(CCC(=O)N2CCCC(N3CCN(c4cccc(C(F)(F)F)c4)CC3)C2)CC1 (centres unmarked)  -61.5%
54. CC1(CCC(=O)N2CCCC(N3CCN(c4ccc(F)cc4)CC3)C2)CC1 (centres unmarked)  -64.7%
55. Cc1c(CN(C)C(=O)/C=C/c2ccc([N+](=O)[O-])cc2)cnn1C  -69.6%
56. Cc1noc(/C=C/c2cccs2)c1S(=O)(=O)N1CCC(C(=O)NCCCN2CCC(C)CC2)CC1  -83.7%
